# Measured values as given in PubChem BioAssay AID2283220 (EPA ToxCast).
# Inconclusive results are not listed. Activity calls are given as the source filed them. The calls were made as follows: active = hit-call score of the fitted dose curve at least 0.9, where 1 is the maximum; inconclusive = response in the unintended direction; inactive = score below 0.9.
# Target: human Serum/Glucocorticoid Regulated Kinase 1 (SGK1), SGK1 (gene 6446) (UniProt O00141)
# Experiment: NVS_ENZ_hSGK1: NovaScreen (NVS) Enzymatic Assay for human Serum/Glucocorticoid Regulated Kinase 1 (SGK1)
# Protocol: NVS_ENZ_hSGK1 is a biochemical, single-readout assay that uses extracted gene-proteins in a cell-free assay. Measurements were taken 1 hour after chemical dosing in a 96-well plate.NVS_ENZ_hSGK1 is one of one assay component(s) measured or calculated from the NVS_ENZ_hSGK1 assay. It is designed to make measurements of enzyme activity, a form of enzyme reporter, as detected with fluorescence intensity signals by Fluorescence and electrophoretic mobility shift technology.Data from the assay component NVS_ENZ_hSGK1 was analyzed into 1 assay endpoint. This assay endpoint, NVS_ENZ_hSGK1, was analyzed in the positive analysis fitting direction relative to DMSO as the negative control and baseline of activity. Using a type of enzyme reporter, loss-of-signal activity can be used to understand changes in the enzymatic activity as they relate to the gene SGK1. Furthermore, this assay endpoint can be referred to as a primary readout, because this assay has produced […] where this one serves a enzymatic activity function. To generalize the intended target to other relatable targets, this assay endpoint is annotated to the kinase intended target family, where the subfamily is serine/threonine kinase.
# Binding assays used specific radioligands (tritiated, iodinated) with non-radioactive competitive displacement ligands in agonist or antagonist protocols (as indicated) and various reference compounds and inhibitors to titrate specific binding to receptors and transporters. Most enzyme assays (CYPs, kinases, phosphatases, proteases, HDACs) used recombinant protein and specific substrates (fluorescence mostly, some colorimetric and radioactive) and inhibitors, followed by a biochemical separation of substrate and product. All assays for the biochemical HTS were initially run in duplicate at a single concentration (10 uM for CYP450 assays and 25 uM for all others). […]
# human Serum/Glucocorticoid Regulated Kinase 1 (SGK1), SGK1 (gene 6446), sequence (O00141 whole entry, looked up): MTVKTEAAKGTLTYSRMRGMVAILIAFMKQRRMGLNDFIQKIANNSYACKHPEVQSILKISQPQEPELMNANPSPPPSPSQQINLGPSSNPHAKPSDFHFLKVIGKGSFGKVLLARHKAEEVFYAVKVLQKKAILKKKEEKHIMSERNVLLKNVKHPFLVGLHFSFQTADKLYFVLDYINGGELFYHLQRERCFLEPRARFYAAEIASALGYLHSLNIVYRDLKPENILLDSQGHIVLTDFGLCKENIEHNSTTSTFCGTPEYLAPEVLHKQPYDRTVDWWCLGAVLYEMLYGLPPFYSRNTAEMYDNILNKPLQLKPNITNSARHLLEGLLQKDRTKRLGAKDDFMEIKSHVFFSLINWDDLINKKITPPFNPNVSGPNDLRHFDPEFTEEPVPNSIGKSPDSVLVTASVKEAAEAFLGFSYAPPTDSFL
Structure (SMILES),outcome,AC50
N#CSCSc1nc2ccccc2s1,inactive,–
S=C([S-])NCCNC(=S)[S-].[Mn+2],–,10.6 µM (active)
O=C(Nc1ccc([N+](=O)[O-])cc1Cl)c1cc(Cl)ccc1O,inactive,–
